High-throughput results as filed in PubChem BioAssay.
In the library only some 1.5% were active in any assay of this set; here they are far more common.
GLD-1 RNA inh: GLD-1/TGE RNA complex disruptors, primary screen, biochemical, fluorescence polarization | Female germline-specific tumor suppressor gld-1 (Caenorhabditis elegans), Q17339 | purified GLD-1 + fluorescein TGE RNA | inhibition, % at 5.96 µM | hit rate 0.44% among 320,000 | AID 2280, 2010;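 active = percent inhibition above a per-plate cutoff, the plate mean of test compounds plus 3 SD, cut at about 30% in these data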;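 also: 0% = DMSO wells with GLD-1 and probe and 100% = wells lacking GLD-1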
Target sequence (Q17339 whole entry, looked up): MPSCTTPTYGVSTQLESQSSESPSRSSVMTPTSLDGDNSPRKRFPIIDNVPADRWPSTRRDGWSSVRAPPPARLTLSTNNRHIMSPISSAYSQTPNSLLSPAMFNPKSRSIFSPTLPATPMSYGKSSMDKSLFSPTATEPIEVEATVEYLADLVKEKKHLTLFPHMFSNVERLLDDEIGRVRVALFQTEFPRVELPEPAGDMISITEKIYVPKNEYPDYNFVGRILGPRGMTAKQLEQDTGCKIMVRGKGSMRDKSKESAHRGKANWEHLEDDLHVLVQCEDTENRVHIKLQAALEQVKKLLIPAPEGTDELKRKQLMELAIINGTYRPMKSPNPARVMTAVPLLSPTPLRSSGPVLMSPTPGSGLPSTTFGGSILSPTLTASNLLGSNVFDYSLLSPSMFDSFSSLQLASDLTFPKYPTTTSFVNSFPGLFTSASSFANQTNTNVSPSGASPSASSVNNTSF
E coli Lon inh: inhibitors of E. coli Lon protease, primary screen, biochemical, fluorescence polarization; P0A9M0; hit rate 0.42% among 360,000; inhibition, % at 7.94 µM; purified E. coli Lon protease; in the data active = inhibition above about 13%, passing the limit was not always enough;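 also: 0% = enzyme with probe and DMSO and 100% = no enzyme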
EBV gp42 inh: Epstein-Barr virus gp42 inhibitors, primary screen, biochemical, uHTS, fluorescence polarization | Glycoprotein 42 (Epstein-Barr virus (strain AG876)), Q1HVG2 | Fluorescence polarization binding assay, mP read-out | inhibition, % (tested at 21.74 µM) | hit rate 0.42% among 220,000 | AID 1085, 2008; in the data active = inhibition above about 50%
Target sequence (Q1HVG2 whole entry, looked up): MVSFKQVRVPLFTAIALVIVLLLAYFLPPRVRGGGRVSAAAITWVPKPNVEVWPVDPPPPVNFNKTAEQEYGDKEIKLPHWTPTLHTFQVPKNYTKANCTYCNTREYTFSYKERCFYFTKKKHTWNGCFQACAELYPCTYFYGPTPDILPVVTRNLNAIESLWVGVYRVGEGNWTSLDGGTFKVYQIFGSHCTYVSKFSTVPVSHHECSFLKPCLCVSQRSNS
BCLXL inh: inhibitors of human Bcl-xL, primary screen, biochemical, fluorescence polarization, HTS; GST-Bcl-xL / FITC-Bim BH3 peptide fluorescence polarization; inhibition, % at 10.9 µM; Bcl-2-like protein 1 (Homo sapiens), Q07817; hit rate 0.7% among 320,000;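 active = inhibition above the mean of all tested compounds plus 3 SD, cutoff set per campaign, cut at about 30% in these data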;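 also: 0% = DMSO wells and 100% = unlabeled Bim-BH3 peptide competitor; inhibitors lower millipolarization by displacing the labeled peptide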
MCL1 BIM primary: inhibitors of MCL1 binding to BIM-BH3, primary screen, biochemical, fluorescence polarization. inhibition, % at 10.9 µM. hit rate 0.68% among 320,000. Induced myeloid leukemia cell differentiation protein Mcl-1 (Homo sapiens), Q07820. AID 2057, 2009. GST-MCL1 / FITC-Bim-BH3 fluorescence polarization;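 active = inhibition above the mean inhibition of all tested compounds plus 3 SD, set per campaign, cut at about 40% in these data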;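 also: 0% = DMSO wells and 100% = unlabeled Bim-BH3 peptide control; higher means more loss of mP so more displacement of Bim peptide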
MEX-5 binding: MEX-5 zinc finger RNA-binding disruptors – biochemical, C. elegans, fluorescence polarization, MLPCN library, primary screen | Zinc finger protein mex-5 (Caenorhabditis elegans), Q9XUB2 | MEX-5/FITC-TCR2 RNA binding; active compounds read low | activity score (negative = inhibition of binding), % at 10 µM | hit rate 0.38% among 300,000 | AID 1832, 2009;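 active = inhibition past about -25% in most replicates, and total fluorescence under double the plate's negative control median, limit read from the data; inconclusive = replicates evenly split on the limit, or fluorescence at least double controls; inactive = too little inhibition in most replicates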;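 also: 0% = DMSO and -100% = 5 µM competing unlabeled TCR2 RNA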
Bcl-xL conf: Bcl-xL inhibitors blocking Bim BH3 binding, confirmation, counter-screen for MCL1 inhibitor project, biochemical, fluorescence polarization; inhibition, % at 10.9 µM; shares compounds with MCL1 BIM primary; hit rate 54% among 1,700; GST-Bcl-xL / FITC-Bim BH3 peptide FP binding;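 active = inhibition above a cutoff equal to the mean inhibition of all tested compounds plus 3 SD, cut at about 30% in these data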;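 also: 0% = DMSO wells and 100% = unlabeled Bim BH3 control peptide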
MCL1 BIM confirm: inhibitors of MCL1 binding to BIM-BH3, confirmation, biochemical, fluorescence polarization, triplicate | inhibition, % at 10.9 µM | AID 2168, 2009 | GST-MCL1 / FITC-Bim-BH3 fluorescence polarization | hit rate 61% among 1,700 | shares compounds with MCL1 BIM primary;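 active = inhibition above the average of all tested compounds plus 3 SD, cut at about 40% in these data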;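 also: 0% = DMSO wells and 100% = unlabeled Bim-BH3 control peptide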
An asterisk follows results filed as active; ? = inconclusive; · = no result shown; + = active, no number.

SMILES	GLD-1 RNA inh	E coli Lon inh	EBV gp42 inh	BCLXL inh	MCL1 BIM primary	MEX-5 binding	Bcl-xL conf	MCL1 BIM confirm
COc1cc(-c2c(CCO)sc3ccccc23)cc(OC)c1OC	·	-2.0	·	·	·	·	·	·
CCCCn1c(O)c(N=NC(=O)c2ccccc2NS(=O)(=O)c2cccs2)c2ccccc21	4.8	-3.7	-5.8	5.1	15.9	-0.3	·	·
O=C(CSc1ccc(Cl)cc1)c1ccco1	1.2	-12.8	15.1	17.4	63.5*	-2.7	23.2	75.2*
CC(=O)N1CCc2c(sc(NC(=O)c3ccc(S(=O)(=O)N(C)C)cc3)c2C#N)C1	2.8	-14.2	·	1.3	40.6*	0.7	37.7*	38.8
CCc1cc(=O)oc2cc(C)c(CN3CCCC(C)C3)c(O)c12 (centres undefined)	10.2	-2.8	-4.7	24.5	46.6*	0.8	24.9	18.2
CC(Sc1nnc(Cc2cccs2)n1C1CC1)C(=O)NC1CCS(=O)(=O)C1 (centres undefined)	·	1.0	·	·	·	·	·	·
Cc1nnc(NC(=O)c2sc3nc(-c4cccs4)cc(C(F)(F)F)c3c2N)s1	-37.0	-103.5	-18.0	21.4	7.7	-4.8	·	·
COCCN(CCOC)Cc1cc(=O)oc2cc(C)c(Cl)cc12	·	-6.6	·	·	·	·	·	·
COc1ccccc1NCCC(=O)O	3.7	4.0	-19.4	1.5	1.1	3.4	·	·
CCOc1ccccc1N1CN(C2CCCCC2)CNC1=S	-3.3	0.6	-5.2	-1.6	51.7*	·	1.7	3.1
CN(C(=O)COC(=O)CNC(=O)c1cccs1)c1c(N)n(Cc2ccccc2)c(=O)[nH]c1=O	1.7	-17.2	·	0.6	-1.5	·	·	·
Nc1c(C(=O)Nc2ccc(S(=O)(=O)N3CCCC3)cc2)sc2nc3ccc(OC(F)(F)F)cc3cc12	22.9	-40.7	-29.6	57.3*	48.4*	-12.6	35.5*	41.7*
O=C(O)CN1C(=O)/C(=C\c2ccccc2OCc2ccc(Cl)cc2Cl)SC1=S	-4.1	-3.1	·	17.0	55.1*	-3.0	30.6*	45.4*
CC(=O)Nc1ccc2c(O)cc(S(=O)(=O)O)cc2c1	·	-23.6	·	·	·	·	·	·
Cc1ccc2nc(-c3ccc(O)c(O)c3)cn2c1	9.4	9.5	·	22.6	40.0*	-48.3*	60.6*	82.3*
Cc1cnc(C(=O)OCC(=O)N2C(C)CCCC2C)cn1 (centres undefined)	5.9	-6.3	·	·	·	·	·	·
COc1ccc([N+](=O)[O-])cc1N(CC1CO1)S(=O)(=O)c1ccc(C)cc1 (centres undefined)	3.2	-4.2	-23.1	3.9	5.2	-3.0	·	·
Cc1cccc(C)c1NC(=O)C1c2ccccc2OCC(=O)N1Cc1cccnc1 (centres undefined)	·	-4.7	·	·	·	·	·	·
NC(=O)c1cc2ccc(O)cc2oc1=NCc1ccccc1	94.8*	-7.5	107.9*	129.4*	151.2*	?	170.4*	198.6*
O=C(O)CN1C(=O)/C(=C\c2cc(Br)ccc2OCc2ccccc2F)SC1=S	-5.4	-13.4	·	17.7	45.6*	-2.2	19.8	24.6
CC(=O)N1CCN(c2nnc(-c3ccccc3)c3ccccc23)CC1	-3.1	4.3	·	2.4	3.0	-0.9	·	·
CCCCC1=CC2=C(c3ccco3)C(=O)C(C)(OC(=O)c3ccc(OC)cc3)C(=O)C2=CN1C1CCCCC1 (centres undefined)	39.4*	13.6	10.4	45.7*	51.5*	-1.4	40.7*	59.2*
CCc1cc(C(=O)Cc2cnn(-c3ccccc3)c2)c(O)cc1O	-4.4	6.5	8.1	3.2	3.8	-0.4	·	·
COc1ccc(CN(C)C(=O)c2cccc(NS(=O)(=O)c3ccccc3)c2)c(OC)c1	1.0	9.1	·	1.8	0.5	1.4	·	·
CCOc1ccc(/C=C2\CCCc3c2nc2ccccc2c3C(=O)O)cc1OC	150.0*	178.4*	·	176.4*	+	?	183.4*	+
SMILES	GLD-1 RNA inh	E coli Lon inh	EBV gp42 inh	BCLXL inh	MCL1 BIM primary	MEX-5 binding	Bcl-xL conf	MCL1 BIM confirm
CCn1cnc2scc(-c3ccccc3)c2c1=O	5.3	-6.3	-9.7	-0.4	3.5	2.0	·	·
Cc1nn(-c2ccccc2)c(Cl)c1/C=N/Nc1ccc(S(=O)(=O)Nc2ccccc2C(=O)O)cc1[N+](=O)[O-]	7.7	-5.4	73.0*	23.3	53.8*	-0.1	19.9	27.4
COC(=O)c1c(NC(=O)CC2SC(N)=NC2=O)sc2c1CCC(C(C)(C)C)C2 (centres undefined)	1.4	-10.4	-8.3	5.6	3.8	1.2	·	·
Oc1cccc2cc3cccc(O)c3c(O)c12	25.2	10.2	14.6	43.1*	50.8*	-2.4	43.4*	49.8*
O=c1nc(/C=C/c2ccc(-c3ccc(F)cc3)o2)cc(C(F)(F)F)[nH]1	-10.6	·	0.7	11.4	43.7*	-0.3	40.1*	21.6
COc1ccc(NC(=O)CSCC(=O)Nc2ccc(S(=O)(=O)N3CCCC3)cc2)cc1	-7.1	-10.3	·	-0.6	-18.6	4.1	·	·
COc1ccc(CC(=O)Nc2c3c(nn2C(C)(C)C)CS(=O)(=O)C3)cc1	10.2	-3.0	·	-0.1	0.6	1.4	·	·
CCc1ccc2nc(SCC(=O)Nc3ccccc3N3CCOCC3)c(C#N)cc2c1	-12.3	4.5	-3.9	1.4	-6.1	0.3	·	·
C=CCn1c(O)c(N=NC(=O)c2ccccc2NS(=O)(=O)c2cccs2)c2ccccc21	4.1	-1.1	-5.5	3.4	49.5*	-0.4	78.8*	120.2*
COc1cccc(CNC(=O)[C@@H]2CCCN2C(=O)[C@H]2CCCCN2C(=O)c2ccccc2C)c1	·	-10.1	·	·	·	·	·	·
CCOc1ccc2nc3cc(NCc4ccc(OC)cc4)ccc3c(N)c2c1	-40.5	-25.4	·	184.2*	+	-33.0*	139.4*	166.1*
COc1ccc(C(=O)Nc2ccc(NC(C)=O)cc2)cc1S(=O)(=O)N1CCCC1	6.7	3.9	·	3.6	-3.7	·	·	·
